Several values for one entry are separate records, joined by “and”; a condition that tells them apart may be missing. Identical values can stand only once. Results filed as inconclusive are left out. Activity calls are given as the source filed them. Unless noted, the call rests on the fitted dose curve; in most records, active means well fitted curve in the direction sought with a large enough effect in the repeat runs; inconclusive means weak or mixed curves; inactive means no such curve, though single readings can be large; an effect the other way counts as inactive or inconclusive.

Among the data in PubChem BioAssay (Tox21) are Potency values, retold here.

Assay [1] is described as follows: Human pregnane X receptor (PXR) small molecule agonists, qHTS cell viability counter screen (AID 1346977). Further: nearly all actives have a fitted effect of over 50% in size. An outline of the steps: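 PXR-Luc HepG2 cells in medium with 5% charcoal-stripped FBS were pre-incubated 5hr, then exposed to compounds for 24hr at 37C. Viability was read in the same wells by CellTiter-Fluor fluorescence, reagent added after 23hr with a 1hr incubation.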
For orientation: In qHTS, concentration-response curves come from the screen itself.

Assay [2] in a line: Caspase-3/7 induction in HepG2 cells by small molecules, qHTS assay (AID 1346978). Further: nearly all actives have a fitted effect of over 15% in size. In a few lines:
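Wild-type HepG2 cells (2,000/well) were settled 5 h at 37 C, 5% CO2, then exposed to compounds in DMSO for 17 h. Caspase-3/7 activity was read by luminescence 30 min after adding Caspase-Glo 3/7 reagent at room temperature.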

The nature of assay [3]: Caspase-3/7 induction in CHO-K1 cells by small molecules, qHTS cell viability counter screen (AID 1346979). Further: nearly all actives have a fitted effect of over 35% in size. Further: potency means the concentration at half of the fitted maximal effect. In a few lines:
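Wild-type CHO-K1 cells were seeded at 1,500 per well, rested 5hr at 37 C, then exposed to compounds in DMSO. After 16hr, CellTiter-Fluor reagent was added and fluorescence read 1hr later as the viability measure.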

A short description of assay [4]: Caspase-3/7 induction in CHO-K1 cells by small molecules, qHTS assay (AID 1346980). Further: nearly all actives have a fitted effect of over 15% in size. An outline of the steps: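 Wild-type cells were seeded at 1,500 per well and settled 5 hr at 37 C, 5% CO2, then exposed to DMSO-dissolved compounds for 17 hr. Caspase-Glo 3/7 reagent was added, and luminescence was read after 30min at room temperature.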
A short description of assay [5]: Caspase-3/7 induction in HepG2 cells by small molecules, qHTS cell viability counter screen (AID 1346981). Further: series mostly up to about 92 µM; nearly all actives have a fitted effect of over 30% in size. An outline of the steps:
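After a 5-hr attachment period at 37 C and 5% CO2, wild-type HepG2 cells received compounds in DMSO. Sixteen hours later CellTiter-Fluor was dispensed and the fluorescent signal quantified after a further hour.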

Assay [6] has as its target Nuclear receptor subfamily 1 group I member 2 (Homo sapiens) (UniProt O75469). Nature of the assay: Human pregnane X receptor (PXR) small molecule agonists, qHTS assay (AID 1346982). Further: nearly all actives have a fitted effect of over 35% in size. Further: potency means the concentration at half of the fitted maximal effect. An outline of the steps:
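Tox21 qHTS; PXR-Luc HepG2; compounds pinned from DMSO; 24 hr, 37 C; ONE-Glo luciferase detection, 30 min room temperature.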

Assay [7] addresses Acetylcholinesterase (Homo sapiens) (UniProt P22303). Description: Acetylcholinesterase (AChE) small molecule antagonists: colormetric cell-based qHTS assay (AID 1347395; calls by dose curve; further: nearly all actives have a fitted effect of over 30% in size; further: potency means the concentration at half of the fitted maximal effect). In a few lines:
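SH-SY5Y cells, plated overnight at 37 C, were exposed to compounds for 30 min at 37 C and 5% CO2. Acetylthiocholine plus DTNB was then added, and thiocholine from endogenous AChE was quantified colorimetrically after 90 min at 37 C.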

The target is the same in assay [8]. Description: Acetylcholinesterase (AChE) small molecule antagonists: enzyme-based qHTS assay (AID 1347397; calls by dose curve; further: nearly all actives have a fitted effect of over 55% in size). As to conditions: Potency: AChE enzyme activity inhibition. An outline of the steps:
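Compound or DMSO vehicle was pin-transferred onto recombinant human AChE (50 mU/mL as dispensed) and left 30 min at room temperature. Acetylthiocholine with DTNB then started the reaction, read colorimetrically 10 min later.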

The target is the same in assay [9]. Nature of the assay: Acetylcholinesterase (AChE) small molecule antagonists: fluorescence cell-based qHTS assay (AID 1347398; calls by dose curve; further: nearly all actives have a fitted effect of over 50% in size). The conditions noted are these: Potency: AChE activity. In a few lines: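 Using neuroblastoma SH-SY5Y cells as the enzyme source, test chemicals are preincubated 30 min at 37 C; AChE-driven acetylthiocholine cleavage is then quantified by thiocholine-dependent Thiolite Green fluorescence after 40 min at room temperature.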

Assay [10] deals with Cytochrome P450 2C19 (Homo sapiens) (UniProt P33261). Nature of the assay: Cytochrome P450 Family 2 Subfamily C Member 19 (CYP2C19) small molecule antagonists: luciferase reporter qHTS assay (AID 1671197). Further: nearly all actives have a fitted effect of over 65% in size. Further: potency means the concentration at half of the fitted maximal effect. An outline of the steps:
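CYP2C19 P450-Glo, 1536-well qHTS. Cpd + enzyme/proluciferin substrate 10 min RT; + NADPH regen, 37C 1 h; stop with luciferin detection reagent, 20 min RT, luminescence (RLU). Pos ctrl ketoconazole.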
Background: In a reporter assay the amount or activity of a reporter protein is the signal.

The target of assay [11] is Cytochrome P450 2C9 (Homo sapiens) (UniProt P11712). Description: Cytochrome P450 Family 2 Subfamily C Member 9 (CYP2C9) small molecule antagonists: luciferase reporter qHTS assay (AID 1671198). Further: nearly all actives have a fitted effect of over 50% in size. Further: potency means the concentration at half of the fitted maximal effect. An outline of the steps: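 CYP2C9 activity was measured with a P450-Glo proluciferin substrate. Enzyme–substrate mix was held with compound for 10 min at room temperature, then NADPH regeneration solution was added for 1 h at 37C. Luciferin product was read as luminescence.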
Chain of Cytochrome P450 2C9 (Homo sapiens) (P11712 whole entry, looked up): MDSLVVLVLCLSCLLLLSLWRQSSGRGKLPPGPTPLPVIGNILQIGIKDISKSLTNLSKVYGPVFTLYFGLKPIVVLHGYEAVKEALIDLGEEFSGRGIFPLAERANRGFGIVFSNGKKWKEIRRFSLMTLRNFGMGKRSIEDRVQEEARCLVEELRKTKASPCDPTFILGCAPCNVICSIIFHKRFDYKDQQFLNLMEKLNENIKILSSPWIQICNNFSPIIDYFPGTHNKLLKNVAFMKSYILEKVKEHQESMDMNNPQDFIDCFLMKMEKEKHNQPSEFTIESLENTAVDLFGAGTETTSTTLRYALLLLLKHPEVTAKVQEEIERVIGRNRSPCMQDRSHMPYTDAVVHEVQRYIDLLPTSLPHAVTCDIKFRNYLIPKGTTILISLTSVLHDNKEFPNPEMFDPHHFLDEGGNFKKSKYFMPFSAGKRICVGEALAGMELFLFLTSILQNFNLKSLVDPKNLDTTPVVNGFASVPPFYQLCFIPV

For assay [12], the target named is Cytochrome P450 1A2 (Homo sapiens) (UniProt P05177). Nature of the assay: Cytochrome P450 Family 1 Subfamily A Member 2 (CYP1A2) small molecule antagonists: luciferase reporter qHTS assay (AID 1671199). Further: nearly all actives have a fitted effect of over 50% in size. Further: potency means the concentration at half of the fitted maximal effect. An outline of the steps:
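Room-temperature CYP1A2 reaction with proluciferin substrate: compounds added from DMSO, 10 min preincubation, NADPH regeneration for 1 h. Luciferin detection reagent then added; luminescence recorded as RLU.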

The target of assay [13] is Voltage-gated inwardly rectifying potassium channel KCNH2 (Homo sapiens) (UniProt Q12809). Description: Human Ether-a-go-go-Related Gene (hERG) channel small molecule antagonists: fluorescence cell-based qHTS assay (AID 1671200). An outline of the steps:
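U2OS cells expressing the channel were plated at 1000 cells/well, incubated overnight at 37 C, then loaded with FluxOR II thallium-sensitive dye for 1 h at room temperature in the dark, with a further 10 min at room temperature before stimulation.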
A general note: The hERG channel carries a current that helps repolarise heart muscle cells.

Assay [14] has as its target Cytochrome P450 3A4 (Homo sapiens) (UniProt P08684). Nature of the assay: Cytochrome P450 Family 3 Subfamily A Member 4 (CYP3A4) small molecule antagonists: luciferase reporter qHTS assay (AID 1671201). Further: nearly all actives have a fitted effect of over 50% in size. Further: potency means the concentration at half of the fitted maximal effect. In a few lines:
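P450-Glo CYP3A4 system with proluciferin substrate; compounds preincubated 10 min RT with enzyme-substrate mix, then NADPH regeneration added for 1 h RT. Detection reagent 20 min, luminescence read as relative luminescence units.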

Assay [15] deals with Acetylcholinesterase (Homo sapiens) (UniProt P22303). Nature of the assay: Acetylcholinesterase (AChE) small molecule antagonists: enzyme-based qHTS assay with human liver microsomes (AID 1347399; calls by dose curve; further: nearly all actives have a fitted effect of over 60% in size). As to conditions: Potency: qHTS inhibition. An outline of the steps:
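Recombinant human AChE (50 mU/mL in the enzyme mix) and human liver microsomes (0.25 mg/mL final) were preincubated with compound and NADPH (0.25 mg/mL final) for 30 min at 37 C. Acetylthiocholine/DTNB was then added; thiocholine was read colorimetrically after 10 min at room temperature.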

In assay [16] the target is Cytochrome P450 2D6 (Homo sapiens) (UniProt P10635). Nature of the assay: Cytochrome P450 Family 2 Subfamily D Member 6 (CYP2D6) small molecule antagonists: luciferase reporter qHTS assay (AID 1671196). Further: nearly all actives have a fitted effect of over 50% in size. Further: potency means the concentration at half of the fitted maximal effect. An outline of the steps:
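Room-temperature luminescent CYP2D6 activity assay: compound preincubated 10 min with enzyme–substrate mix, NADPH-initiated reaction 1 h, detection reagent 20 min before reading.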

Chain of Cytochrome P450 3A4 (Homo sapiens) (P08684 whole entry, looked up): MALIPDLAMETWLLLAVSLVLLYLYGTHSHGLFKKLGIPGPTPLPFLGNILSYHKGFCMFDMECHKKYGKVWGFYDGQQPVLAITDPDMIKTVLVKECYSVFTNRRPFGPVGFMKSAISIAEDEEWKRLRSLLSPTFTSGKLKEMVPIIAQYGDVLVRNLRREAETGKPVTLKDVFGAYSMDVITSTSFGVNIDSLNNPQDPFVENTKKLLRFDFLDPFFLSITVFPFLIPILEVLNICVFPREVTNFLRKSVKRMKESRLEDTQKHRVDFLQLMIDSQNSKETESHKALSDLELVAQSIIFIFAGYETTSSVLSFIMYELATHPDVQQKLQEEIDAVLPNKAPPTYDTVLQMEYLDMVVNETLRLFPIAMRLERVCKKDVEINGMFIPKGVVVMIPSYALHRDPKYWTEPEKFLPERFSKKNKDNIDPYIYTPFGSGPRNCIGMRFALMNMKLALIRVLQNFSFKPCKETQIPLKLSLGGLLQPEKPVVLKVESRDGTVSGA
Chain of Cytochrome P450 2D6 (Homo sapiens) (P10635 whole entry, looked up): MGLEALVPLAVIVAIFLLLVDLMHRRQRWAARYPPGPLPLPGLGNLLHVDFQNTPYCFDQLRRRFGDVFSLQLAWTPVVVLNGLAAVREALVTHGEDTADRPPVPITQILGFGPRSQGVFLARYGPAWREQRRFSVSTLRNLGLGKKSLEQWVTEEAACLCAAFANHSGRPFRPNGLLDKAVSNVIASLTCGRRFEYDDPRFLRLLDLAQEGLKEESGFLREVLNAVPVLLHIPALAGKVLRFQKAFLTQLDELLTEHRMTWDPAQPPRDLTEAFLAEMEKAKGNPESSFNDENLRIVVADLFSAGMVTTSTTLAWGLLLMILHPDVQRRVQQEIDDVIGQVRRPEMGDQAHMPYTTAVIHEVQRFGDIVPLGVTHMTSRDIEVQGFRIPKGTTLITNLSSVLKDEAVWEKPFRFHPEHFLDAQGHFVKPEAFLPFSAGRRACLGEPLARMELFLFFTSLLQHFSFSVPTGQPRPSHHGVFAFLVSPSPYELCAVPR
Chain of Cytochrome P450 2C19 (Homo sapiens) (P33261 whole entry, looked up): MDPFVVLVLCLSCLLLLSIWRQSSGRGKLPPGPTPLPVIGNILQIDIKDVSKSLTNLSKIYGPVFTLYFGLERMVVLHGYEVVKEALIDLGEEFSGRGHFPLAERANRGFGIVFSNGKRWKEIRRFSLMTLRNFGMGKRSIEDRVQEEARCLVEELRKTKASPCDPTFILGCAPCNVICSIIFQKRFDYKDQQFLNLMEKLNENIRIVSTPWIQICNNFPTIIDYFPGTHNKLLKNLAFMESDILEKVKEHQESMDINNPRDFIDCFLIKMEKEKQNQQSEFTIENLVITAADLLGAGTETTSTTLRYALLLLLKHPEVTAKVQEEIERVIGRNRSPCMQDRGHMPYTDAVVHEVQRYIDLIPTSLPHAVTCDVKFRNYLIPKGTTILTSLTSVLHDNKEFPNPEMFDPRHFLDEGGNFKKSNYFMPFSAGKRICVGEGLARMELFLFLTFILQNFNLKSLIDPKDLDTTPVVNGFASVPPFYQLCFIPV
Chain of Voltage-gated inwardly rectifying potassium channel KCNH2 (Homo sapiens) (Q12809 whole entry, looked up): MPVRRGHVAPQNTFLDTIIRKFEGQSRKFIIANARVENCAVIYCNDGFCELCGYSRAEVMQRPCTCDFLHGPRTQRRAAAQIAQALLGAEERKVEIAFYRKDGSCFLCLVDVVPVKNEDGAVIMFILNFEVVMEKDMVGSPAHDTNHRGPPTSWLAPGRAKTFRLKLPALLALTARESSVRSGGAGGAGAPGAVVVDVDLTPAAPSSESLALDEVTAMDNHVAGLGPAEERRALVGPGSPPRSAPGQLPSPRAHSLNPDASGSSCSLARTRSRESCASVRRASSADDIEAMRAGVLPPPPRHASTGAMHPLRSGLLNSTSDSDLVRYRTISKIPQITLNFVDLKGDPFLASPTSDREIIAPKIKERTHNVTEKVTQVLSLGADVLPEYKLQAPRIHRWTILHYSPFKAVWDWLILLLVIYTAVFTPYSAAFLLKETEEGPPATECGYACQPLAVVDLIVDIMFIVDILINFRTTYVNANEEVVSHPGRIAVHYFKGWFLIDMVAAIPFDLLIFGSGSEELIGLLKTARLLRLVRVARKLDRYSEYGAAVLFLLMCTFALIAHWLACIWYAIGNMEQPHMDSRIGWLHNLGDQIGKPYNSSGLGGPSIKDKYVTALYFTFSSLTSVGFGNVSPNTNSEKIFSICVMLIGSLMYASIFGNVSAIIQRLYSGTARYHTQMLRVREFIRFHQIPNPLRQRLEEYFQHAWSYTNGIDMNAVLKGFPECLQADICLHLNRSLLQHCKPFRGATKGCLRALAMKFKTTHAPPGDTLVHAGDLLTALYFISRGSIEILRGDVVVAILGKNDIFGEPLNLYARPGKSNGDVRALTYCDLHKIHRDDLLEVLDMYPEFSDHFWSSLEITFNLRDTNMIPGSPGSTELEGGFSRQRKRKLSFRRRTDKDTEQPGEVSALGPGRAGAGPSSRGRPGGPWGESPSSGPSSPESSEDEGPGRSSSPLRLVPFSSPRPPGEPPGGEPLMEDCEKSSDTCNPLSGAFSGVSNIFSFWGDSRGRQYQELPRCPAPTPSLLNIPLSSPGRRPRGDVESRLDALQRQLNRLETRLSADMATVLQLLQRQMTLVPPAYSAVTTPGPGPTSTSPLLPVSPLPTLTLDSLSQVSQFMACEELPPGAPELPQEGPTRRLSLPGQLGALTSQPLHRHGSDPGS
Chain of Acetylcholinesterase (Homo sapiens) (P22303 whole entry, looked up): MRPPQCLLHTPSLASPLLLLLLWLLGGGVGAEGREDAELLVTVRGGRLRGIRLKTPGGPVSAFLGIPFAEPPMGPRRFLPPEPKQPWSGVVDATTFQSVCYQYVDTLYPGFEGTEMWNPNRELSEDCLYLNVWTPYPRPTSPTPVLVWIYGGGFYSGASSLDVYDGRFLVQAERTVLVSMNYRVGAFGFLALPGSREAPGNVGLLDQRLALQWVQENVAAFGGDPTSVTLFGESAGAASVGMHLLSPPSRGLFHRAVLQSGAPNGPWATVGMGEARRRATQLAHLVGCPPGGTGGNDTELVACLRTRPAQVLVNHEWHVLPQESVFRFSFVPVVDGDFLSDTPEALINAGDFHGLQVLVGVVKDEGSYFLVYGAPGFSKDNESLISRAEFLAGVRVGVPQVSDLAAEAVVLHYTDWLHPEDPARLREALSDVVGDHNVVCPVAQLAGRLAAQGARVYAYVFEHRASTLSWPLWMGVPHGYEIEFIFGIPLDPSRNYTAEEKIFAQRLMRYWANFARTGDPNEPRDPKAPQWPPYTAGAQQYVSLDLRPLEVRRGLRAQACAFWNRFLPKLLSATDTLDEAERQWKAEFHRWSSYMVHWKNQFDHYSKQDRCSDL
Chain of Nuclear receptor subfamily 1 group I member 2 (Homo sapiens) (O75469 whole entry, looked up): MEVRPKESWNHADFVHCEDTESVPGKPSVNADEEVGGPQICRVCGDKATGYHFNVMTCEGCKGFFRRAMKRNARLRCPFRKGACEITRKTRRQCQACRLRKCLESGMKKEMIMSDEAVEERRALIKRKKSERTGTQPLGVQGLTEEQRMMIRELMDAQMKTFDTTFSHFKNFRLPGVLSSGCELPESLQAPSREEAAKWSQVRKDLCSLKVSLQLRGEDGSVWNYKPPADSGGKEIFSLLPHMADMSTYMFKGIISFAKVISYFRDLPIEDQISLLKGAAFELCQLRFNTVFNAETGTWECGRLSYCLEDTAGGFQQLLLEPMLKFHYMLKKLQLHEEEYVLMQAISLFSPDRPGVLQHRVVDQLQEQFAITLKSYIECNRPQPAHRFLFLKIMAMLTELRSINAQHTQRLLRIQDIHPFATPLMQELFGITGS
Chain of Cytochrome P450 1A2 (Homo sapiens) (P05177 whole entry, looked up): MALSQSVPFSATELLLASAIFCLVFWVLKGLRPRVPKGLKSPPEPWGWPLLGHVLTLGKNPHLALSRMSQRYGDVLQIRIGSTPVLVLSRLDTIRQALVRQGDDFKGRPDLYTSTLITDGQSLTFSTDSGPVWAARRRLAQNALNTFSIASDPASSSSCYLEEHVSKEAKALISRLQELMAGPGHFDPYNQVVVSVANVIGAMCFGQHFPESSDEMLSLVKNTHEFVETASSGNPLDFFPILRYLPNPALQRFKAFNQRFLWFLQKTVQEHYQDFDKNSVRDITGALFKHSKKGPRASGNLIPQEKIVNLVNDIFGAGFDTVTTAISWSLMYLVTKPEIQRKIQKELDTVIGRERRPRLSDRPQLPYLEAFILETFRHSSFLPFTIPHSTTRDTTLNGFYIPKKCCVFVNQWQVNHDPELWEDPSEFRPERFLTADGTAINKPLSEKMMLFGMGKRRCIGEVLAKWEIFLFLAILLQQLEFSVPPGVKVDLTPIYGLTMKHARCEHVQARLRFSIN

With `C=COC(C)=O`, the Potency entry in [1], in assay [2], in assay [3], in [4], in assay [5] and in assay [6] was “inactive” in each case. In addition, the Potency entry in [7], in assay [8], in assay [9], in assay [10], in assay [11] and in assay [13] was “inactive” throughout. The Potency result in assay [14] was “inactive”. The Potency in [12] is 41.3 µM (active).

As for `CCOC(=O)C(Cl)C(C)=O` (stereo not drawn), the Potency entry in assay [1], in [2], in assay [4], in [5], in assay [6] and in assay [8] was “inactive” each time. The Potency entry in assay [15], in [16], in assay [11], in [12], in assay [13] and in assay [14] was “inactive” throughout.

On to `CCCN(CCC)c1c([N+](=O)[O-])cc(S(C)(=O)=O)cc1[N+](=O)[O-]`, for which the Potency result in [1], in [2], in [4], in [8], in assay [9] and in [15] was “inactive” in each case. The Potency entry in assay [12] and in assay [13] was “inactive” in each case. The results for the Potency in assay [6], in [11] and in assay [14] were 2.43 µM (active), 28.3 µM (active) and 20 µM (active), respectively.

Turning to `ClCC(Br)CBr` (stereo not drawn), the Potency entry in assay [1], in assay [2], in assay [3], in [5], in [6] and in [7] was “inactive” throughout. Also, the Potency result in [8], in [9], in [15], in assay [16], in assay [10] and in assay [11] was “inactive” in each case. For the same compound, the Potency result in assay [13] and in assay [14] was “inactive” each time.

For `O=S(=O)(O)C(F)(F)C(F)(F)C(F)(F)C(F)(F)F`, the Potency entry in [2], in [4], in assay [6], in assay [7], in [8] and in assay [9] was “inactive” throughout. Besides, the Potency result in assay [15] is “inactive”. Also, the Potency in assay [16] is 59.8 µM (active); in [10], 33.6 µM (active); in assay [11], 17.9 µM (active).

Regarding `Clc1cccc(SC2CCNCC2)n1`, the Potency entry in assay [1], in assay [2], in [3], in assay [4], in [5] and in [7] was “inactive” in each case. Moreover, the Potency entry in [8], in [9], in assay [15] and in assay [13] was “inactive” in each case.

Consider `c1ccc(CN2CCNCC2)cc1`, for which the Potency result in assay [1], in assay [4], in [5], in assay [6], in [7] and in assay [8] was “inactive” in each case. Further, the Potency entry in assay [9], in assay [15], in [10], in [11], in assay [12] and in assay [14] was “inactive” each time. Moreover, the Potency in assay [16] was 17.2 µM (active).

In the case of `O=S1OC[C@@H]2[C@H](CO1)[C@]1(Cl)C(Cl)=C(Cl)[C@@]2(Cl)C1(Cl)Cl` (stereo partly drawn), the Potency entry in [5] and in assay [14] was “inactive” each time. The Potency in [6] is 30.6 µM (active); in assay [10], 7.96 µM (active); in assay [11], 39.9 µM (active); in assay [12], 35.6 µM (active).

As to `CC(c1ccc(O)cc1)(c1ccc(O)cc1)c1ccc(O)cc1`, the Potency result in assay [2], in assay [4], in [7], in assay [8], in [9] and in [15] was “inactive” in each case. Also, the Potency result in assay [12] and in [13] was “inactive” in each case. Further, the Potency in assay [3] is 68.6 µM (active); in assay [6] it was 68.6 µM (active); in assay [16] it was 71 µM (active); in [10], 28.3 µM (active); in assay [11], 10 µM (active); in assay [14] it was 31.7 µM (active).

Regarding `CC(C)N(C(=O)COc1nnc(C(F)(F)F)s1)c1ccc(F)cc1`, the Potency result in assay [1], in assay [2], in assay [3], in [4], in [5] and in assay [8] was “inactive” each time. Also, the Potency result in assay [15], in assay [16], in [13] and in [14] was “inactive” each time. For the same compound, the Potency in assay [7] was 39.9 µM (active); in assay [10], 1 µM (active); in assay [11] it was 35.6 µM (active); in [12], 39.9 µM (active).

For `O=S(=O)(Cl)c1ccccc1`, the Potency result in [1], in assay [2], in [4], in assay [5], in assay [6] and in [7] was “inactive” each time. Besides, the Potency entry in assay [8], in assay [9], in [15], in assay [10], in assay [11] and in [12] was “inactive” in each case. Moreover, the Potency result in assay [13] and in [14] was “inactive” in each case.

For the compound `CCOP(=O)(OCC)Oc1ccc([N+](=O)[O-])cc1`, the Potency result in assay [1], in [2], in [3], in assay [5], in [13] and in assay [14] was “inactive” each time. The Potency in [16] is 1.61 µM (active) and 1.59 µM (active); in assay [10], 1.61 µM (active) and 1.78 µM (active); in assay [11] it was 64 µM (active); in [12], 32.1 µM (active) and 31.7 µM (active).

On to `CCOP(=S)(OCC)Oc1cc(Cl)c(Br)cc1Cl`, for which the Potency entry in assay [1], in [2], in assay [3], in assay [4], in assay [5] and in [16] was “inactive” in each case. Besides, in [13], the Potency result was “inactive”. Besides, the Potency in assay [6] was 61.1 µM (active); in assay [10], 0.71 µM (active); in assay [11], 2 µM (active); in assay [12], 3.56 µM (active); in [14], 2.24 µM (active).

On to `CC(C)O.CC(C)O.OCCN(CCO)CCO.OCCN(CCO)CCO.[Ti]`, for which the Potency entry in assay [1], in assay [2], in [3], in assay [4], in assay [5] and in assay [6] was “inactive” throughout. In addition, the Potency result in assay [7], in assay [8], in assay [9], in assay [16], in [10] and in assay [12] was “inactive” throughout. Moreover, the Potency entry in assay [13] and in [14] was “inactive” throughout.
